The list is not random: actives were taken first. Their share in the collection is about 2.8%.
HIF-2a block: inhibitors of HIF-2a | 786-0 RCC cells HIF-2a reporter, luciferase luminescence, overnight | 0.72% of 360,000 active | inhibition, % at 18.8 µM;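 active means inhibition of the luminescence signal of 40% or more relative to plate controls, in a single-dose primary screen at 18.75 µM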
CF NFkB block: cystic fibrosis NF-kB activation inhibition. inhibition, % at 5 µM. KKLEB NF-kB-GFP reporter, PAF-induced, GFP fluorescence overnight. 0.86% of 360,000 active. AID 588850;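 active means at least 50% inhibition at 5 µM, scaled per plate between neutral and stimulator controls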;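 further: PAF is a Pseudomonas aeruginosa culture filtrate used as stimulus; plate controls were PAF-stimulated DMSO wells for no effect and unstimulated DMSO wells for full effect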
Peg3 promoter: reduces Peg3 promoter-driven luciferase expression in HeLa; 1.7% of 360,000 active; inhibition, % at 20 µM; HeLa PEG-Prom luciferase reporter, luminescence, overnight;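 active means inhibition of at least 50% at 20 µM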
KKLEB cytotox: reduces viability of KKLEB cystic fibrosis airway cells. KKLEB CF airway cells viability, ATPlite luminescence, overnight; active compounds read low; cells stimulated with P. aeruginosa culture filtrate. activity change (cytotoxicity), % at 5 µM. 0.36% of 360,000 active;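 active means corrected activity change at or below -50% at 5 µM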
TRPM1 prom inh: MITF TRPM1 promoter inhibition in SK-MEL-5 cells | SK-MEL-5 TRPM1 promoter luciferase, 24 h | inhibition, % at 12.5 µM | 0.83% of 330,000 active;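 active means mean inhibition across replicates of 60% or more, whatever share of single replicates reaches that level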
Shn3 inh set2: inhibitors of Schnurri-3 3'UTR reporter in osteoblasts. 0.52% of 360,000 active. inhibition, % at 12.5 µM. AID 588674. Clone20 osteoblast Shn3 3'UTR firefly luciferase, 24 h;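 active means mean inhibition of at least 75% with every replicate also reaching 75%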;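 further: 0% = median of neutral control wells and 100% = pilot-screen positive control compound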
Active calls of the source: *; / = no result given.

SMILES	HIF-2a block	CF NFkB block	Peg3 promoter	KKLEB cytotox	TRPM1 prom inh	Shn3 inh set2
Cc1cc(C)nc(S/C=C/C(=O)c2ccccc2F)n1	14.7	76.4*	96.7*	8.2	87.4*	43.5
CCOC(=O)c1cnc(Nc2nc3ccccc3o2)nc1CSc1nnc(C)s1	-112.0	-11.8	-69.0	8.2	-17.4	-29.2
Cc1ccccc1N1CC(O)(c2cccs2)[N+]2=C1CCCC2 (stereo not drawn)	15.8	1.4	2.9	-10.1	-22.0	1.1
COc1ccc(C(=O)c2[nH]c(N)c(C(=O)NCCc3c[nH]c4ccccc34)c2-c2ccc(Br)cc2)cc1	-9.5	/	/	/	/	/
Cc1c(C(=O)N(Cc2cccc(Br)c2)C2CCS(=O)(=O)C2)oc2ccccc12 (stereo not drawn)	24.3	-9.3	24.6	-9.9	27.8	86.4*
CCCOc1ccc2c(c1)C(=NN=C(N)N)c1cc(OCCC)ccc1-2	-12.4	-2.4	89.9*	-13.0	-10.8	26.9
COC(=O)c1ccc(C(=O)OC)c(NC(=O)N2c3ccccc3Sc3ccccc32)c1	12.3	53.6*	16.1	-54.4*	-0.8	66.7
Cc1c(Cl)ccc2c(C(=O)NCCCn3nccc3C)cc(-c3ccccn3)nc12	-2.5	-37.7	12.7	18.0	7.4	3.1
COc1ccccc1OCC(=O)Nc1ccc(S(=O)(=O)N(C)c2ccccc2)cc1	15.7	-13.3	20.1	-0.1	9.1	2.2
O=C(OCc1nnc(-c2ccc(Cl)cc2)o1)c1ccc(O)cc1	-97.1	4.5	-63.9	1.8	-12.4	-10.6
CN1C2=NCCN2C(=O)c2cc(Cl)ccc21	11.2	-4.4	3.8	4.1	-6.9	11.2
CN(C)CCNC(=O)c1coc(=O)c(Br)c1	18.6	-5.2	9.8	-3.1	-2.6	-15.1
COc1cccc(-n2c(SCC(=O)N3CCc4ccccc43)nnc2-c2c[nH]c3ccccc23)c1	3.9	60.1*	100.8*	-57.9*	47.1	41.3
C[C@H]1CN([C@@H](C)CO)C(=O)c2cccc(NC(=O)Nc3ccc(C(F)(F)F)cc3)c2O[C@@H]1CN(C)Cc1ccc(Cl)c(Cl)c1	-35.7	67.8*	97.0*	-48.4	45.7	18.3
CCOc1ccc(-c2c(C(=O)N/N=C/c3c[nH]c4ccccc34)nnn2-c2nonc2N)cc1	21.3	-22.4	27.7	23.3	18.3	20.0
CCOc1cc(C2CC(=O)c3c(ccc4ccccc34)N2)ccc1O (stereo not drawn)	13.4	7.4	22.8	3.8	11.4	16.9
COc1ccc(-c2nnc(SCC(=O)Nc3sc4c(c3C#N)CCCC4)n2-c2ccccc2)cc1	12.2	62.8*	53.3*	-73.1*	6.0	-11.5
CC(C)(C)OC(=O)N1CCC(NC(=O)c2nc[nH]c2C(=O)NCC(=O)OCc2ccccc2)CC1	3.0	16.4	55.4*	-2.0	-10.9	-3.1
Cc1ccc(NC(=O)CC2Nc3ccccc3NC2=O)cc1Cl (stereo not drawn)	-201.0	43.4	-57.2	-51.8*	1.4	3.7
C#CCN(C)Cc1ccccc1	-13.1	-8.6	-4.0	19.0	4.3	86.1*
Cc1ccc(NC(=O)C2CCN(S(=O)(=O)c3ccc4c(c3)CCCC(=O)N4)CC2)c(Br)c1	-5.8	19.7	-5.1	-1.3	8.2	12.8
COc1cccc(CN2C(=O)CCC2(C)C(=O)NCCc2ccc(OC)c(OC)c2)c1 (stereo not drawn)	9.9	-13.5	-9.0	10.8	-13.3	-14.3
Cc1ccc(S(=O)(=O)N2CCCCC2)cc1NC(=O)c1ccncc1	12.1	-5.1	1.1	-0.6	-3.7	10.3
O=C1Nc2cc(C(=O)NCCN3CCCCCC3)ccc2S/C1=C/c1ccccc1F	-10.7	4.3	99.2*	-9.1	/	0.2
O=C(c1ccc(NC(=S)NCc2ccco2)cc1)N1CCCCC1	-0.3	2.5	3.8	-23.4	3.4	10.3
Cc1ccc(F)c(NC(=O)/C(C#N)=C(\O)c2ccc(C(C)(C)C)cc2)c1	-126.6	16.0	-70.8	-1.4	-21.7	12.7
CCOc1ccc(N=C2NC(=O)CS2)cc1	15.6	-11.3	18.3	-5.1	-3.4	-2.8
O=C(CCl)N1c2ccccc2SCC1c1ccccc1 (stereo not drawn)	26.9	9.4	67.6*	9.8	79.3*	15.0
O=C(O)C[C@H]1c2ccccc2S(=O)(=O)N1C1CCCC1	10.6	3.7	-8.8	9.0	5.2	-15.5
Cc1c(C(=O)N2CCN(C3CCS(=O)(=O)C3)CC2)oc2ccc(Cl)cc12 (stereo not drawn)	8.0	11.3	3.2	10.0	-3.2	-6.2

Compound activity: PubChem, several laboratories
